The list is not random: actives were taken first. Their share in the collection is about 19%.
IL1B secr inh: inhibitors of inflammasome signaling (IL-1 beta secretion) | actives 4.7% (n = 360,000) | activity change, % at 57.5 µM | THP-1 LPS/ATP IL-1B secretion, AlphaLISA, 16 h; active compounds read low; in the data active = activity change below about -50%; inconclusive = mostly about -30% to -49%
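Secreted IL-1B measured by AlphaLISA bead assay after 16 h compound exposure of THP-1 cells; compounds (final up to 57.5 uM) added 1 h before LPS (250 ng/mL) and ATP (1.25 mM) stimulation; lower signal means less secretion.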
TDP1 block: inhibitors of human tyrosyl-DNA phosphodiesterase TDP1. actives 0.28% (n = 350,000). Potency, µM (series often up to 130 µM), inactives show at the highest dose activity change, negative = inhibition, hits mostly inhibitors. Q9NUW8. AID 485290. recombinant TDP1, AlphaScreen DNA substrate cleavage; note: potency is the fitted concentration of half-maximal effect; nearly all actives have a fitted effect of over 40% in size
Target sequence (Q9NUW8 whole entry, looked up): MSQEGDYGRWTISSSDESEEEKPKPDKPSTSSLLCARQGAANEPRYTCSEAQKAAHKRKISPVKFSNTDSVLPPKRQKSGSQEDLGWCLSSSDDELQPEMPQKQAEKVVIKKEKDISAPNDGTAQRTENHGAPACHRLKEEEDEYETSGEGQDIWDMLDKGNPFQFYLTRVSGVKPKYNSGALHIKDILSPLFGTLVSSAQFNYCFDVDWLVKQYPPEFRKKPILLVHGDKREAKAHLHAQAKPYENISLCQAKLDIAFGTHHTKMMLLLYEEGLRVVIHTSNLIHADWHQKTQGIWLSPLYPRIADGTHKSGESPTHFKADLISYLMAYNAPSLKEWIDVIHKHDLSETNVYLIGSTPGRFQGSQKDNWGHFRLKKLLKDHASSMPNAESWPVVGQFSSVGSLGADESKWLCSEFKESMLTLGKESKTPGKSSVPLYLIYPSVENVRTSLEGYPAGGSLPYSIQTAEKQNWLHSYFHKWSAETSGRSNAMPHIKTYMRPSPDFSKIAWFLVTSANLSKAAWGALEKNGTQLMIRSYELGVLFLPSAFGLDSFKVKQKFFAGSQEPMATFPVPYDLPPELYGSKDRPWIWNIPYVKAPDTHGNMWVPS
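Here, a 5' biotin and 3' phosphotyrosine-FITC DNA oligonucleotide reports Tdp1 activity: intact substrate bridges AlphaScreen beads, while cleavage leaves a 3' phosphate and drops signal. All incubations at room temperature.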
TDP1 cell noCPT: qHTS for Inhibitors of human tyrosyl-DNA phosphodiesterase 1 (TDP1): qHTS in cells in absence of CPT | DT40 Tdp1-/- hTDP1 cells, no CPT, ATP luminescence, 48 h | AID 686978, 2013 | Potency, µM (highest dose often 46.2 µM), for inactives: at the highest dose activity change, negative = growth inhibition, most hits filed as inhibitors | actives 15% (n = 420,000); note: potency is the fitted concentration of half-maximal effect; nearly all actives have a fitted effect of over 55% in size
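Readout: luminescence from CellTiter-Glo after 30 min in the dark at RT. Cells: DT40 Tdp1-/- with stable hTDP1, 400/well. Exposure: compounds alone, ≥48 hr, 37 °C.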
Giardia kill: Giardia lamblia killing; activity change, % at 7.66 µM, hits read low; AID 540267; Giardia lamblia trophozoite viability; actives 0.15% (n = 340,000); in the data active = activity change below about -80%; inconclusive = between about -30% and that limit;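 note: parasites exposed to compound for two days anaerobically before the ATP read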
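Luminescent ATP signal served as the viability read-out, measured 15-30 min after adding ATP detection reagent to trophozoites that had been incubated with compounds for 48 hrs at 37 deg C anaerobically at 100 cells/well.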
ELG1 repair inh: ELG1-dependent DNA repair inhibition; HEK293T ELG1-luciferase reporter, luminescence, 16 h; DNA damage induced by 5-fluorouridine; Potency, µM (highest dose often 46.1 µM), for inactives: top-dose activity change, negative = inhibition, usual class: inhibitors; actives 2.3% (n = 330,000); note: potency is the fitted concentration of half-maximal effect; nearly all actives have a fitted effect of over 55% in size
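Quantitative HTS, concentration-response format. 2,000 cells/well co-treated with 5-fluorouridine and compound, 16 hr in 5% CO2 at 37 °C; ONE-Glo luminescence read after 30 min.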
TDP1 cell CPT: DT40-hTDP1 cell growth loss with CPT; chicken DT40 Tdp1-/-;hTDP1 cells + 20 nM CPT, ATP luminescence, 48 h; Potency, µM (titrated, usually from 46.2 µM), without a hit: at the top dose activity change, negative = growth inhibition, hits mostly inhibitors; actives 12% (n = 420,000); AID 686979; note: potency is the fitted concentration of half-maximal effect; nearly all actives have a fitted effect of over 55% in size
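Cell growth measured by CellTiter-Glo luminescence after a minimum 48 h, 37 C compound exposure with 20 nM CPT in Tdp1-knockout DT40 cells stably expressing hTDP1, seeded 400/well; qHTS titration format.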
An asterisk follows results filed as active; ? = inconclusive; . = no result shown; [ ] = dose if it differs, or a comment. Unless noted, calls come from the whole dose curve; as a rule, active = well fitted curve in the direction sought with a large enough effect; inconclusive = small, poorly fitted or top-dose-only effect, or another doubt; inactive = no such curve, though single readings can be large; an effect the other way counts as inactive or inconclusive. % is set by controls: 0 for no effect and ±100 for the full control effect.

SMILES	IL1B secr inh	TDP1 block	TDP1 cell noCPT	Giardia kill	ELG1 repair inh	TDP1 cell CPT
CCOc1ccc(NC(=O)CC2C(=O)OCCN2CC)cc1 (stereo not given)	.	-2%	?	.	.	8.2µM*
O=C(CCS(=O)(=O)Cc1ccccc1)Nc1nnc(C(F)(F)F)s1	23	1%[0.0935 µM]	?	-20	-20%	?
COc1ccccc1/C=C/C(=O)OCC(=O)N1CCN(S(=O)(=O)c2ccc(C)cc2C)CC1	3	5%	?	4	?	?
Cn1nc(C(=O)NCCc2ccc(S(N)(=O)=O)cc2)c2c1-c1ccccc1S(=O)(=O)C2	0	1%	5%	6	-15%	1%
COCCNc1nc(NCCCN2CCCC2=O)c2sccc2n1	0	.	-6%	.	.	-3%
CCc1nn(CC(=O)N2CCN(c3ccc(F)cc3)CC2)c(=O)c2cc3occc3n12	3	2%	1%	8	2%	-28%
Cc1cc(/C=C2\NC(=O)NC2=O)c(C)n1-c1ccc(N2CCOCC2)cc1	-6	9%	21µM*	-15	?	?
Cc1ccc(-n2ncc3c(Nc4cccc(C(F)(F)F)c4)ncnc32)cc1C	.	3%	?	.	.	21µM*
O=C(CCCCn1c(=O)c2ccccc2n(Cc2ccccc2F)c1=O)NCc1ccccc1Cl	.	4%	5.2µM*	.	.	8.2µM*
COC(=O)c1ccc(C2Nc3cccc4cccc(c34)N2)cc1	6	4%	9.2µM*	-12	4%	8.2µM*
CN(CC(=O)Nc1ccccc1Cl)C(=O)COC(=O)C1=COCCO1	8	.	-7%	18	?	3%
COc1ccc(CCNC(=O)C(=O)NCC(c2cccs2)S(=O)(=O)c2ccc(F)cc2)cc1 (stereo not given)	.	5%	23µM*	.	.	?
CCS(=O)(=O)c1oc(-c2ccc(F)cc2)nc1S(=O)(=O)c1ccccc1	.	6%	0.58µM*	.	.	0.26µM*
Cc1ccccc1CN(C)C(C)C(=O)Nc1ccccc1F (stereo not given)	0	-6%	26µM*	24	?	?
CCCCCC(=O)N1C[C@@H](n2cc(C3CC3)nn2)[C@H](O)C[C@@H]1c1ccc(C)cc1	4	.	13µM*	.	.	?
CSc1nc(C)cc(C)c1C#N	0	-2%	-17%	-12	?	20%
COc1ccc(C(=O)N(Cc2cc3cccc(C)c3nc2N(C)C)CC2CCCO2)cc1 (stereo not given)	.	.	-4%	.	.	-3%[9.04 µM]
Cc1ccsc1/C=N/NC(=O)c1ccc2ccccc2c1	-9	1%[56.1 µM]	18µM*	3	?	15µM*
Cc1ccc(C)c(CS(=O)(=O)c2cn(CC(=O)N3CCCCC3)c3ccccc23)c1	7	3%	-22%	5	?	-1%
CCOc1ncnc2c1[nH]c1ccccc12	?	-2%	?	-6	?	?
COC(=O)C1=C/C=C\CN(C(c2ccccc2)c2ccccc2)/C=C\1C(=O)OC	13	.	21µM*	.	.	?
CCOc1nc(NCCO)nc(Nc2cc(Cl)ccc2OC)n1	0	0%	?	-1	-17%	?
Cc1c(C(=O)C(=O)N2CCN(C)CC2)c2ccccc2n1C	28	5%	9%	1	12%	-7%
O=C(Nc1ccc2nc(SCC(=O)N3CCc4ccccc43)sc2c1)c1cccc(F)c1	.	2%	4.1µM*	.	.	3.7µM*
CCc1cccc(NC(=O)CSc2nc3ccsc3c(=O)n2CC)c1	.	4%	?	.	.	?
SMILES	IL1B secr inh	TDP1 block	TDP1 cell noCPT	Giardia kill	ELG1 repair inh	TDP1 cell CPT
CCN(CC)S(=O)(=O)c1ccc(N(C)C)c(NC(=O)C2CCCC2)c1	-54*	4%	-12%	1	0%	-15%
CC(=O)N1CCN(C(=O)c2cccc(S(=O)(=O)N3c4ccccc4CC3C)c2)CC1 (stereo not given)	34	2%	-26%	-10	8%	-9%
CCOc1ccc(CCNC(=O)Cn2nc(CC)n3c(cc4c(OC)cccc43)c2=O)cc1OCC	.	-1%	?	.	.	-17%
O=C(NCc1ccccc1Cl)C1CCC(CNc2nc(=S)[nH]c3ccccc23)CC1 (stereo not given)	3	3%	26µM*	8	?	?
CCCNS(=O)(=O)c1ccc(N2CCCC2=O)c([N+](=O)[O-])c1	-1	3%	-4%	-19	-4%	-1%
COc1cccc(-c2cccc(-c3nc(C(=O)NCc4ccc5c(c4)OCO5)cc4c3[C@H](CCO)N(S(=O)C(C)(C)C)C4)c2)c1 (stereo not given in full)	-23	.	?	.	.	?
Cc1cccc(C)c1NC(=O)COC(=O)c1c2c(nc3ccccc13)/C(=C\c1ccc3c(c1)OCO3)CCC2	13	-2%	18µM*	0	?	?
O=S(=O)(Nc1cccc(-c2ccc(N3CCCC3)nn2)c1)c1ccccc1C(F)(F)F	.	7%	-11%	.	.	3%
Cc1ccccc1NS(=O)(=O)c1ccc(C(=O)N2CCCC(C(F)(F)F)C2)cc1 (stereo not given)	-2	-1%	12µM*	12	-1%	?
COc1ccccc1CN(Cc1ccco1)c1cnc(S(C)(=O)=O)nc1C(=O)Nc1cc(C)ccc1C	.	6%	?	.	.	?
CCOC(=O)C1=C[C@@H](CC)N(S(=O)(=O)c2ccc(C)cc2)[C@H]1c1cccs1	-6	.	16µM*	.	.	15µM*
Cc1cccc(NC(=O)Nc2nnc([C@@H]3C[C@H](O)[C@@H](CO)O3)s2)c1	14	.	-10%	.	.	?
COc1ccc2c(c1)CCC(C)N2C(=O)C(=O)c1c[nH]c2ccccc12 (stereo not given)	83	5%	?	9	-11%	21µM*
Cc1ccc(C(=O)NC(=S)Nc2ccccc2N2CCCC2)cc1[N+](=O)[O-]	-19	-2%	18µM*	-10	-13%	16µM*
CCOC(=O)c1cc(S(=O)(=O)N2CCN(c3cccc(C)c3)C(C)C2)[nH]n1 (stereo not given)	.	2%	23µM*	.	.	16µM*
CC1=C(C(=O)NC2CCCc3c2cnn3-c2cccc(C)c2C)OCCO1 (stereo not given)	-22	2%	8.2µM*	18	?	21µM*
COc1cc(C(=O)N/N=C/c2ccccn2)cc(OC)c1OC	82	9%	4.6µM*	18	?	3.3µM*
CCc1ccc(C(=O)Cn2ccsc2=N)cc1	8	.	-15%	?	?	-13%

From PubChem BioAssay
